This note sets out measurements from PubChem BioAssay (NCI).

About 83,000 compounds went through this panel and 20% of them were active in at least one assay; those are over-represented in the sample as a whole.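 For each line, cells grew in 96-well plates with the test compound present at a single concentration for 48 hours.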 A number with no mark means an inactive call. Calls of active or inactive are those of the source. The calls were made as follows: active = growth percent below 10; inactive = the rest.

What all share (assay): NCI-60 one-dose screen, 48 h (100 = growth as untreated, 0 = no growth, -100 = all killed)
In one assay the test system is NCI-H23 lung. As to conditions: 10 µM unless noted.
The next assay has as its system NCI-H226 lung. As to conditions: 10 µM unless noted.
For the next assay, the system named is NCI-H322M lung. Conditions: 10 µM unless noted.
The next assay deals with HOP-62 NSCLC. As to conditions: 10 µM unless noted.
A further assay relates to NCI-H460 lung. As to conditions: 10 µM unless noted.
The test system of another assay is HOP-92 NSCLC. As to conditions: 10 µM unless noted.
Another assay relates to NCI-H522 lung. Conditions: 10 µM unless noted.
A further assay has as its system A549/ATCC NSCLC. Conditions: 10 µM unless noted.
Another assay has as its system 786-0 renal. As to conditions: 10 µM unless noted.
For another assay, the system named is COLO 205 colon. Conditions: 10 µM unless noted.
Another assay has as its system DU-145 prostate. As to conditions: 10 µM unless noted.
Another assay deals with K-562 leukemia. As to conditions: 10 µM unless noted.
A further assay deals with MALME-3M melanoma. As to conditions: 10 µM unless noted.
The subject of a further assay is MDA-MB-231 breast. As to conditions: 10 µM unless noted.
Another assay relates to RXF 393 renal. As to conditions: 10 µM unless noted.
The subject of the next assay is SF-268 CNS. Conditions: 10 µM unless noted.
The subject of another assay is SF-295 CNS. Conditions: 10 µM unless noted.
The subject of another assay is SF-539 CNS. As to conditions: 10 µM unless noted.
Another assay deals with UACC-257 melanoma. As to conditions: 10 µM.
The subject of a further assay is M14 melanoma. Conditions: 10 µM unless noted.

Consider `COc1ccc(CCN2C(=O)CSC2=S)cc1OC`, for which the growth with NCI-H23 lung was 98.9%; in the assay on NCI-H226 lung, 100%; with NCI-H322M lung, 101%; in the assay with HOP-62 NSCLC, 105%; in the assay on NCI-H460 lung it was 102%; with HOP-92 NSCLC it was 68.7%. Further, the growth in the assay on NCI-H522 lung is 55.1%; with A549/ATCC NSCLC, 97.2%; with 786-0 renal, 94.9%; with COLO 205 colon it was 117%; in the assay on DU-145 prostate it was 18.9%; in the assay with K-562 leukemia it was 64.8%. In addition, the growth is 95.6% in the assay on MALME-3M melanoma; 80.4% in the assay on MDA-MB-231 breast; 59.2% in the assay with RXF 393 renal; 100% in the assay with SF-268 CNS; 102% in the assay with SF-295 CNS; 93.9% in the assay with SF-539 CNS. Also, the growth is 96.4% in the assay with UACC-257 melanoma and 94.3% in the assay with M14 melanoma.

As for `CN1CCN(c2ccc(C(=O)/C=C/c3ccc(Cl)c(C(F)(F)F)c3)cc2)CC1`, the growth with NCI-H23 lung was 81.5%; in the assay with NCI-H226 lung, 86%; in the assay on NCI-H322M lung, 78.8%; in the assay with HOP-62 NSCLC, 88.9%; in the assay with NCI-H460 lung it was 88%; with HOP-92 NSCLC, 41.8%. Further, the growth in the assay on NCI-H522 lung is 76.4%; with A549/ATCC NSCLC, 72.8%; with 786-0 renal it was 79.9%; with COLO 205 colon, 60.6%; with DU-145 prostate, 77.9%; in the assay on K-562 leukemia it was 7.64% (active). In addition, the growth with MALME-3M melanoma was 88.4%; in the assay on MDA-MB-231 breast, 83.3%; in the assay with RXF 393 renal, 63.4%; in the assay with SF-268 CNS it was 87%; in the assay with SF-295 CNS it was 103%; with SF-539 CNS it was 49.4%. Further, the growth was 75.2% in the assay with UACC-257 melanoma and 87.2% in the assay on M14 melanoma.

Regarding `CCC(=O)Nc1ccc(-c2nc(-c3cccc(O)c3)c(-c3ccnc(Br)c3)[nH]2)cc1`, the growth in the assay on NCI-H23 lung was 86%; in the assay on NCI-H226 lung, 74.2%; in the assay with NCI-H322M lung, 73.9%; with HOP-62 NSCLC, 75%; in the assay with NCI-H460 lung, 20.9%; in the assay with HOP-92 NSCLC it was 57.5%. Besides, the growth was 57.8% in the assay on NCI-H522 lung; 83.6% with A549/ATCC NSCLC; 46.8% in the assay with 786-0 renal; 80.4% in the assay on COLO 205 colon; 56% with DU-145 prostate; 32.8% in the assay on K-562 leukemia. The growth was 59.8% in the assay with MALME-3M melanoma; 71.8% with MDA-MB-231 breast; -4.84% (active) in the assay with RXF 393 renal; 82.1% with SF-268 CNS; 45.8% in the assay on SF-295 CNS; 57.1% with SF-539 CNS. The results for the growth in the assay with UACC-257 melanoma and in the assay with M14 melanoma were 64.1% and 66.7%, respectively.

With `O=C(Nc1cc(F)cc2cccnc12)c1cnc(N2CCOCC2)cn1`, the growth was 59.2% with NCI-H23 lung; 80.7% in the assay with NCI-H226 lung; 92% in the assay with NCI-H322M lung; 87.3% in the assay on HOP-62 NSCLC; 98.9% with NCI-H460 lung; 83.7% with HOP-92 NSCLC. The growth in the assay with NCI-H522 lung is 15.2%; with A549/ATCC NSCLC, 95.3%; in the assay on 786-0 renal, 65.7%; in the assay with COLO 205 colon it was 18.1%; with DU-145 prostate, 68.5%; in the assay with K-562 leukemia it was 22.7%. The growth was 53.6% in the assay on MALME-3M melanoma; 54.7% in the assay with MDA-MB-231 breast; 59.8% in the assay with RXF 393 renal; 94.3% in the assay on SF-268 CNS; 97.4% in the assay on SF-295 CNS; 87.6% with SF-539 CNS. Moreover, the growth in the assay on UACC-257 melanoma is 30.6%; in the assay on M14 melanoma it was 70.6%.

Take `COc1ccc(OC)c([C@H]2c3[nH]c4ccccc4c3C[C@H]3C(=O)N(CCCCCCC(=O)NO)CC(=O)N23)c1`: the growth is 100% in the assay with NCI-H23 lung; 103% in the assay with NCI-H226 lung; 93.3% in the assay on NCI-H322M lung; 85.4% in the assay on HOP-62 NSCLC; 87.1% in the assay on NCI-H460 lung; 82% in the assay on HOP-92 NSCLC. For the same molecule, the growth in the assay with NCI-H522 lung is 69.2%; with A549/ATCC NSCLC it was 106%; in the assay on 786-0 renal, 99.5%; with COLO 205 colon, 86.4%; in the assay on DU-145 prostate it was 90.1%; with K-562 leukemia, 54.2%. Also, the growth is 61.6% in the assay on MALME-3M melanoma; 82.3% in the assay with MDA-MB-231 breast; 107% with RXF 393 renal; 104% in the assay with SF-268 CNS; 94.7% in the assay with SF-295 CNS; 78.5% with SF-539 CNS. Besides, the growth was 67.2% with UACC-257 melanoma and 83.3% in the assay with M14 melanoma.

Consider `N#C/C(=C\c1ccc(Cl)cc1Cl)C(N)=O`, for which the growth in the assay with NCI-H23 lung was 104%; with NCI-H226 lung, 109%; with NCI-H322M lung, 100%; with HOP-62 NSCLC, 101%; in the assay on NCI-H460 lung, 106%; in the assay on HOP-92 NSCLC, 122%. For the same molecule, the growth with NCI-H522 lung was 93.9%; with A549/ATCC NSCLC it was 109%; in the assay with 786-0 renal, 101%; in the assay with COLO 205 colon, 117%; in the assay on DU-145 prostate it was 114%; with K-562 leukemia, 80.3%. In addition, the growth was 105% with MALME-3M melanoma; 100% with MDA-MB-231 breast; 102% in the assay on RXF 393 renal; 101% in the assay on SF-268 CNS; 107% with SF-295 CNS; 104% with SF-539 CNS. Also, the growth in the assay with UACC-257 melanoma is 109%; in the assay with M14 melanoma it was 99.4%.

`C/C=C/[C@@H]1C=C[C@@H]2C[C@H](C)CC[C@H]2[C@]1(C)/C(O)=C1/C(=O)[C@H](CO)N(C)C1=O`: the growth in the assay with NCI-H23 lung was 56.8%; in the assay with NCI-H226 lung, 69.1%; in the assay with NCI-H322M lung it was 61.6%; in the assay with HOP-62 NSCLC it was 37.9%; in the assay on NCI-H460 lung it was 54.7%; with HOP-92 NSCLC, 56.9%. Further, the growth with NCI-H522 lung was 58.2%; in the assay on A549/ATCC NSCLC, 42.3%; with 786-0 renal it was 47.3%; in the assay on COLO 205 colon it was 78.1%; in the assay on DU-145 prostate, 56.5%; in the assay on K-562 leukemia, 46.5%. Also, the growth in the assay on MALME-3M melanoma is 79.5%; with MDA-MB-231 breast, 80.1%; in the assay on RXF 393 renal, 64.9%; with SF-268 CNS, 54.8%; with SF-295 CNS, 43.3%; in the assay on SF-539 CNS, 58.5%. Also, in the assay on M14 melanoma, the growth was 62.2%.
